Source: PubChem (National Center for Advancing Translational Sciences (NCATS))
SARS PLpro yeast – inhibitors of SARS-CoV papain-like protease in yeast | S. cerevisiae expressing SARS-CoV PLpro, growth rescue | Potency, µM (series often up to 32.9 µM), for inactives: at the highest dose activity, positive = growth rescue, actives largely listed as activators | hit rate 0.19% among 330,000; calls by dose curve; also: 0% is about no effect; nearly all actives have a fitted effect of over 55% in size
LmPK inh – inhibitors of Leishmania mexicana pyruvate kinase; Q27686; purified LmPK, Kinase-Glo ATP luminescence, 1 h; Potency, µM (series often up to 57.5 µM), inactives show top-dose activity change, negative = inhibition, actives largely listed as inhibitors; hit rate 0.37% among 290,000; also: % is scaled to controls: 0 for no effect and ±100 for the full control effect
Target sequence (Q27686 whole entry, looked up): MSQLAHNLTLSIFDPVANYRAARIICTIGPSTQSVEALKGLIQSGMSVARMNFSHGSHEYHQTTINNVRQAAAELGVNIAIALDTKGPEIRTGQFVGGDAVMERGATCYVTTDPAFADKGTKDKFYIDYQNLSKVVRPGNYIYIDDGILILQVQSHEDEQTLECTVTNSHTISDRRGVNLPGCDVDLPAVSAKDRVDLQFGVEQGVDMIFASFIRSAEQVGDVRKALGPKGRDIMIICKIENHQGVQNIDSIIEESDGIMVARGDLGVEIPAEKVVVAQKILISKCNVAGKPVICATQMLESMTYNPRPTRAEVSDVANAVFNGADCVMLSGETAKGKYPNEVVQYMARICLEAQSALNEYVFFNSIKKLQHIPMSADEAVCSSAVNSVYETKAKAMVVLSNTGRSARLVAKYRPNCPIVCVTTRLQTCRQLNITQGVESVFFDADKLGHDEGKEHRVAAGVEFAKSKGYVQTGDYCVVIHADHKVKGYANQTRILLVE
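qHTS format; LmPK 0.1 nM; substrates PEP 0.5 mM and ADP 0.1 mM. One-hour room-temperature incubation, then coupled luciferase luminescence; 0.5 nM enzyme wells mark activation.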
NS1 function inh – inhibitors of influenza NS1 protein function; Potency, µM (series often up to 46.1 µM), without a hit: at the highest dose activity, positive = more growth; hit rate 0.4% among 270,000; AID 2326; calls by dose curve; also: actives are rising curves; nearly all actives have a fitted effect of over 50% in size
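Read-out: OD600 growth recovery of NS1-expressing budding yeast. Cells grown overnight at 30C in -URA glucose medium, washed, resuspended and diluted 1:100 in 2% galactose assay medium, pH 6.0. Same strain lacking NS1 served as positive control.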
RE007 growth inh – less growth of the S. pombe RE007 Vpr strain | S. pombe RE007 Vpr strain, BacTiter-Glo ATP luminescence, 24 h | Potency, µM (titrated, usually from 92.2 µM), inactives show top-dose activity change, negative = less growth, most hits filed as inhibitors | hit rate 0.21% among 360,000 | AID 651644; active = well fitted falling curve with a large enough effect; inconclusive = small, poorly fitted or top-dose-only effect; inactive = no such curve, though single readings can be large or run the other way; also: % is scaled to controls: 0 for no effect and ±100 for the full control effect; nearly all actives have a fitted effect of over 50% in size
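Fission yeast RE007 carrying one integrated HIV-1 vpr copy, seeded at OD 0.01 in PMG+AL medium with 23 nL pinned compound. Grown 24 h at 30 degrees; viability read by BacTiter-Glo luminescence after 5 min.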
Sm TGR block – blocks Schistosoma mansoni thioredoxin glutathione reductase | Q962Y6 | purified TGR, DTNB reduction, TNB absorbance 405 nm | Potency, µM (top dose mostly 114 µM), for inactives: at the top dose activity change, negative = inhibition, most hits filed as inhibitors | hit rate 3% among 360,000 | AID 485364; also: % is scaled to controls: 0 for no effect and ±100 for the full control effect; nearly all actives have a fitted effect of over 60% in size
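Kinetic colorimetric format: TGR-catalysed, NADPH-driven DTNB reduction monitored via TNB absorbance. Enzyme dispensed at 20 nM; compound exposure 15 min at room temperature before reaction start.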
Tb PYK inh – T. brucei pyruvate kinase inhibition; TbPYK enzyme, Kinase-Glo Plus ATP luminescence, 45 min; hit rate 0.12% among 410,000; Q57TT1; Potency, µM (doses to about 76.8 µM), for inactives: at the highest dose activity, negative = inhibition, usual class: inhibitors; AID 624173; also: % is scaled to controls: 0 for no effect and ±100 for the full control effect; nearly all actives have a fitted effect of over 50% in size
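Enzyme and substrate buffer are dispensed first and compound is pin-transferred. ADP at 130 uM final then starts the reaction, which runs 45 min at room temperature. Detection reagent is added for 10 min before luminescence is imaged.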
* = called active by the depositor; ? = inconclusive; . = not tested or not shown; [ ] = dose if it differs, or a comment. A selection: hits, their analogues and other compounds. The true share with any hit is near 3.3%. Unless noted, calls follow the shape of the dose curve; as a rule, active = well fitted curve in the direction sought with a large enough effect; inconclusive = small, poorly fitted or top-dose-only effect, or another doubt; inactive = no such curve, though single readings can be large; an effect the other way counts as inactive or inconclusive. Potency is read from the fitted curve at half-maximal effect.

SMILES | SARS PLpro yeast | LmPK inh | NS1 function inh | RE007 growth inh | Sm TGR block | Tb PYK inh
O=C(c1ccc2c3n(nc2c1)-c1ccc(Cl)cc1CO3)N1CCOCC1 | -6.6% | 15.8µM* | -5.8% | -3.4% | 0.8% | -21.2%
Cc1ccc(N2C(=O)NC(=O)/C(=C\C=C\c3ccco3)C2=O)cc1C | -6.6% | 4.5% | 28.8% | 52.5% | 25.1µM* | -21.9%
Oc1ccccc1-c1cc(C(F)(F)C(F)F)nc(-c2ccccc2)n1 | 3.9% | 4.8% | -5.3% | 7.8% | 89.1µM* | 0.4%
CSc1nn(Cc2ccc(F)cc2)c(N)c1S(=O)(=O)c1ccc(Cl)cc1 | . | . | . | . | ? | -4.4%
COCCNc1oc(/C=C/c2ccc(F)cc2)nc1S(=O)(=O)c1ccccc1 | -4.2% | -0.2% | 21.1% | 8.6% | 31.6µM* | -19.1%
Cc1ccc(CNC(=O)Cn2cc(S(=O)(=O)Cc3cccc(Cl)c3)c3ccccc32)cc1 | . | . | . | . | 7.1% | 5.0%[15.4 µM]
CCOC(=O)NNc1ccc2nonc2c1[N+](=O)[O-] | -6.8% | -1.2% | -34.9% | 25.1µM* | 15.8µM* | -16.5%
Oc1ccc(/C=N/n2c(-c3ccccc3)n[nH]c2=S)cc1Br | -7.2% | ? | 9.8% | 0.4% | -23.1% | 0.9%
CSc1oc(-c2ccc(F)cc2)nc1S(=O)(=O)c1ccccc1 | 20.2% | 6.8% | -1.1% | 10.8% | -0.7% | 2.3%
Cc1ccc(OCCn2cccc2/C=C2/C(=O)NC(=O)N(Cc3ccco3)C2=O)cc1 | 4.0% | 10.2% | 1.6% | -5.7% | 14.1µM* | -12.6%
COc1ccc(NC(c2ccccc2)c2ccncc2)cc1 (stereo not drawn) | -1.6% | 2.5% | 13.7% | -12.4% | 39.8µM* | 2.0%
COc1cc2c(cc1OC)C1O[C@](CCCCN3C(=O)c4ccccc4C3=O)(C2)Oc2c1c(=O)oc1ccccc21 | -0.5%[6.58 µM] | -5.5%[11.5 µM] | 21.2% | . | -16.6%[22.9 µM] | .
Oc1c(Br)cc(/C=N/n2c(-c3ccccc3)n[nH]c2=S)cc1Br | 0.6% | 17.8µM* | 14.3% | -4.1% | 3.2% | ?
COc1ccc(-n2cnnc2SC(C)C(=O)Nc2cccc([N+](=O)[O-])c2)cc1 (stereo not drawn) | 9.6% | 3.0% | 9.4% | 2.9% | -1.4% | -11.2%
CC(C)(C)OC(=O)N[C@@H](Cc1ccccc1)c1nnc(SCC(N)=O)o1 | 1.1% | -0.7% | 2.5% | -4.5% | 9.3% | 1.7%
Cc1nccn1-c1c([N+](=O)[O-])c(=O)n(C)c2ccccc12 | 0.0% | -0.6% | -0.1% | 1.5% | -16.5% | -0.4%
CCc1cccc(NC(=O)Cn2c(=O)n(Cc3ccccc3)c(=O)c3c(C)c(C(=O)N(C)C)sc32)c1 | . | . | . | . | -14.3% | -2.8%
Cc1ccc(-n2nc3c(c2NC(=O)c2ccco2)CS(=O)(=O)C3)cc1C | -1.0% | -10.7% | 8.6% | 2.1% | -24.7% | -5.8%
C[C@@H]1CCCN(CP(=O)(c2ccccc2)c2ccccc2)C1 | . | . | 2.8% | . | . | .
CCSc1ncc(Cl)c(C(=O)N(Cc2ccc(N(C)C)cc2)Cc2ccco2)n1 | . | . | . | . | 1.8% | -2.8%
C/C1=C2/[N-]C(C(CC(N)=O)[C@@]2(C)CCC(=O)NCC(C)OP(=O)([O-])O[C@H]2[C@@H](O)[C@@H](n3cnc4cc(C)c(C)cc43)O[C@@H]2CO)[C@]2(C)N=C(/C(C)=C3N=C(/C=C4N=C1C(CCC(N)=O)C\4(C)C)[C@@H](CCC(N)=O)[C@]\3(C)CC(N)=O)[C@@H](CCC(N)=O)[C@]2(C)CC(N)=O.CC(=O)O.[Co] (stereo partly drawn) | . | . | . | . | . | -9.5%
CCN(CC(=O)NC(C)(C)C)C(=O)COc1c(Cl)cc(Cl)c2ccc(C)nc12 | -0.6% | -1.8% | -32.3% | ? | 15.8µM* | -2.2%
Cc1c(C(C)(C)C)c(C=S)n2ccccc12 | 1.7% | -6.8% | 1.7% | -15.9% | 2.24µM* | -13.6%
C=CC1=C2C=C(C3CC3)N(Cc3ccc4c(c3)OCO4)C=C2C(=O)C(C)(OC(=O)c2ccco2)C1=O (stereo not drawn) | . | -4.9%[11.5 µM] | . | . | . | .
NNc1nncn1N | . | . | -3.5% | . | . | .
SMILES | SARS PLpro yeast | LmPK inh | NS1 function inh | RE007 growth inh | Sm TGR block | Tb PYK inh
CC1(C)SC(=S)N(/N=C/c2ccccc2O)C1N(O)C(=O)Nc1ccccc1 (stereo not drawn) | 3.4% | -0.6% | -4.4% | 1.9% | -1.9% | -3.8%
O=[N+]([O-])c1ccccc1CNCCO | -5.2% | . | . | -12.0% | -17.9% | -1.7%
CCOCCCNC(=O)/C(C#N)=C/c1ccc(C)o1 | -3.2% | -5.8% | 6.9% | 3.2% | 39.8µM* | -21.2%
COc1ccc2c(c1)CC(C(=O)Nc1cc(Cl)ccc1C)CO2 (stereo not drawn) | . | . | . | . | -4.8% | 8.1%
Cc1ccsc1-c1n[nH]c(=S)n1CC(C)C | 7.7% | 14.1µM* | 4.7% | 12.6% | 4.9% | ?
O=C(Nc1nccs1)c1cc2c(s1)CCCCC2 | -29.6% | 14.1µM* | -232.5% | 31.6µM* | -14.0% | -22.0%
Cc1ccccc1CS(=O)(=O)c1ccc(C(=O)N2CCC(C)CC2)cc1[N+](=O)[O-] | 2.1% | -1.0% | . | -8.3% | 89.1µM* | -8.1%
Cc1ccc(-c2cc(C(=O)N/N=C/c3ccc([N+](=O)[O-])o3)c3ccccc3n2)o1 | -6.8% | -4.6% | -4.6% | -16.4% | 39.8µM* | -12.5%
O=C(COC(=O)c1cc(S(=O)(=O)N2CCOCC2)ccc1F)NCc1ccco1 | 6.3% | -0.4% | 3.5% | -9.0% | 44.7µM* | -4.4%
CCOC(=O)CSC1=NC(=O)/C(=C/c2ccc(Br)cc2)S1 | -24.1% | -5.6% | . | ? | 3.16µM* | 14.5%
Cc1ccc(N(C)C(=O)c2sc3nc4n(c(=O)c3c2C)CCCC4)cc1C | . | . | . | . | -15.3% | -4.4%
C/C(=N\NC(=O)c1ccncc1)c1cccs1 | -1.5% | -10.5% | . | -3.5% | 24.1% | -5.3%
O=S1(=O)N[C@H]2CC[C@@H]3NS(=O)(=O)N[C@H]4CC[C@H](N1)N4S(=O)(=O)N23 | . | . | 4.4% | . | . | .
O=C(O)/C(Cc1ccc([N+](=O)[O-])cc1)=N/O | . | . | -1.4% | . | . | .
CCC(=O)NC1=C(Cl)C(=O)C(NC(=O)CC)=C(Cl)C1=O | -6.0% | ? | 2.2% | . | 0.224µM* | 2.51µM*
CCOc1ccc(NS(=O)(=O)c2ccc(C(=O)NCC(c3ccco3)N3CCCCC3)cc2)cc1 (stereo not drawn) | . | . | . | 4.2% | . | 2.1%
Cc1ccc(CN2C(=O)CC(Nc3ccc(N4CCOCC4)cc3)C2=O)cc1 (stereo not drawn) | -8.2% | 1.9% | 16.2% | -13.3% | 39.8µM* | -21.9%
CC(=O)Oc1ccc(/C=C2/CCc3ccccc3C2=O)cc1 | -5.1% | 14.1µM* | -53.5% | ? | -3.8% | ?
Cc1ccc2cc(C(c3nnnn3Cc3ccccc3)N3CCc4ccccc43)c(=O)[nH]c2c1C (stereo not drawn) | -1.1% | 1.2% | 3.1% | 5.8% | ? | -6.8%
CC(c1ccc(F)cc1)n1c(Cn2ncc3ccccc3c2=O)n[nH]c1=S (stereo not drawn) | 1.3% | 5.5% | -1.2% | 18.3% | -0.5% | 12.6µM*
CC1CN(C(NC(=O)C(C)(C)C)C(Cl)(Cl)Cl)CC(C)O1 (stereo not drawn) | 1.1% | 0.2% | ? | 13.1% | 35.5µM* | -4.5%
Cc1ccc(C(=O)N2CCCC(Nc3ccc(F)cc3)C2)cc1C (stereo not drawn) | 8.2% | -6.8% | -52.5% | 5.8% | 79.4µM* | 1.3%
